IL-1B inflam inh = inhibitors of inflammasome signaling (IL-1 beta secretion); THP-1 LPS/ATP IL-1B secretion, AlphaLISA, 16 h; hits give low values; activity change, % at 57.5 µM; actives 4.7% (n = 360,000); in the data active = activity change below about -50%; inconclusive = mostly about -30% to -49%; note: % is set by controls: 0 for no effect and ±100 for the full control effect
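THP-1 cells pretreated 1 hr with compounds (up to 57.5 uM final), then stimulated with LPS (250 ng/mL final) plus ATP (1.25 mM final); secreted IL-1B measured by AlphaLISA after 16 hr, decreased signal indicating inhibition.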
TGFb inhibitor = inhibitors of TGF-b signaling. HepG2 CAGA-GFP TGF-b/SMAD3 reporter, GFP fluorescence, 18 h; TGF-beta stimulated, 500 pg/mL final. Potency, µM (doses to about 46.1 µM), for inactives: at the highest dose activity, negative = inhibition, actives largely listed as inhibitors. actives 1.2% (n = 410,000). AID 588855; note: potency is the fitted concentration of half-maximal effect; % is set by controls: 0 for no effect and ±100 for the full control effect; nearly all actives have a fitted effect of over 65% in size
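HEPG2 CAGA-GFP reporter cells (1000/well, DMEM with 1% FBS) received compounds, then recombinant TGF-beta at 500 pg/mL final for 18 hours at 37 degrees C. Per-cell GFP summed per well was normalised to unstimulated and stimulated DMSO controls before curve fitting.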
DT40 TDP1 CPT = growth inhibition of DT40 Tdp1-/-;hTDP1 cells with camptothecin (screen for TDP1 inhibitors) | chicken DT40 Tdp1-/-;hTDP1 cells + 20 nM CPT, ATP luminescence, 48 h | Potency, µM (titrated, usually from 46.2 µM), for inactives: top-dose activity change, negative = growth inhibition, hits mostly inhibitors | actives 12% (n = 420,000) | AID 686979; note: potency is the fitted concentration of half-maximal effect; % is set by controls: 0 for no effect and ±100 for the full control effect; nearly all actives have a fitted effect of over 55% in size
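Chicken DT40 Tdp1-/- cells stably complemented with human TDP1 were seeded at 400 cells/well in medium containing 20 nM camptothecin, exposed to pin-transferred compounds, and grown at 37 °C for at least 48 hr. Viability was read as ATP luminescence.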
HepG2 tox = kills HepG2 cells in TGF-b inhibitor counter-screen; HepG2 CAGA-GFP viability, ATP luminescence, 18 h; Potency, µM (top dose mostly 46.1 µM), without a hit: at the top dose activity change, negative = cytotoxicity, hits mostly cytotoxic; actives 0.76% (n = 410,000); note: potency is the fitted concentration of half-maximal effect
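CellTiter-Glo luminescence gave cytotoxicity after 18 hours at 37 degrees C. The cells were HepG2 CAGA-GFP in 1% FBS DMEM, stimulated with 500 pg/mL TGF-beta after compound addition. %Activity was normalised to no-cell wells (complete cell-killing) and DMSO (no toxicity), and curves were fitted and classified.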
DT40 TDP1 no CPT = qHTS for Inhibitors of human tyrosyl-DNA phosphodiesterase 1 (TDP1): qHTS in cells in absence of CPT; DT40 Tdp1-/- hTDP1 cells, no CPT, ATP luminescence, 48 h; Potency, µM (titrated, usually from 46.2 µM), inactives show at the highest dose activity change, negative = growth inhibition, most hits filed as inhibitors; actives 15% (n = 420,000); AID 686978, 2013; note: potency is the fitted concentration of half-maximal effect; % is set by controls: 0 for no effect and ±100 for the full control effect; nearly all actives have a fitted effect of over 55% in size
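Chicken DT40 Tdp1-/- cells complemented with human TDP1, screened without camptothecin (DMSO vehicle only), 400 cells/well. Compounds pin-transferred, cells incubated at 37 °C for at least 48 hr. Growth read as ATP-dependent luminescence (CellTiter-Glo, 30 min at RT).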
TDP1 inh = inhibitors of human tyrosyl-DNA phosphodiesterase TDP1; Q9NUW8; recombinant TDP1, AlphaScreen DNA substrate cleavage; Potency, µM (doses to about 130 µM), inactives show at the highest dose activity change, negative = inhibition, actives largely listed as inhibitors; actives 0.28% (n = 350,000); AID 485290; note: potency is the fitted concentration of half-maximal effect; % is set by controls: 0 for no effect and ±100 for the full control effect; nearly all actives have a fitted effect of over 40% in size
Target sequence (Q9NUW8 whole entry, looked up): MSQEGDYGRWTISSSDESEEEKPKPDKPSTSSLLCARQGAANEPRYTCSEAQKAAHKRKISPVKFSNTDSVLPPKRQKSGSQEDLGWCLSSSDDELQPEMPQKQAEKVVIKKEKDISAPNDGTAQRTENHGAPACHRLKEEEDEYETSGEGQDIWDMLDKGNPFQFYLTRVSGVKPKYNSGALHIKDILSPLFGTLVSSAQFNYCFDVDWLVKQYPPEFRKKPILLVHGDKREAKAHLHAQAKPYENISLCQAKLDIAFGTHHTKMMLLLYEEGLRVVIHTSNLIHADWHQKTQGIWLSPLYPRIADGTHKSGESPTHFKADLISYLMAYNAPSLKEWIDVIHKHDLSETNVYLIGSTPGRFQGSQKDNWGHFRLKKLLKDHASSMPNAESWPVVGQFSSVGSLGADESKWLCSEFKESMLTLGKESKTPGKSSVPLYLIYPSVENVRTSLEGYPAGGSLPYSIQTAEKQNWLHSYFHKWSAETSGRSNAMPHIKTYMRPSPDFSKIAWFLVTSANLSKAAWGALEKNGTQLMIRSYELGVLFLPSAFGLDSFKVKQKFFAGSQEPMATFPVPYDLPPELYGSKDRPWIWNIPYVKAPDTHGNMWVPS
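AlphaScreen read-out: signal falls as enzyme removes the 3' tyrosine-FITC from a 5'-biotinylated DNA oligo (15 nM, 5 min, RT). Enzyme was E. coli-made recombinant Tdp1 at 1 nM, exposed to compound for 15 min beforehand; beads 10 ug/ml, 10 min.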
* = called active by the depositor; [ ] = dose if it differs, or a comment. Compounds with a hit are over-represented: about 19% of the library has one in this group of screens. Unless noted, calls come from the whole dose curve; as a rule, active = well fitted curve in the direction sought with a large enough effect; inconclusive = small, poorly fitted or top-dose-only effect, or another doubt; inactive = no such curve, though single readings can be large; an effect the other way counts as inactive or inconclusive.

CCCCCCCCCCCCCCCC[n+]1ccc(/C=C/c2c(C)[nH]c3ccccc23)cc1 was read as TGFb inhibitor inconclusive, DT40 TDP1 CPT 1µM*, HepG2 tox -90.3% and DT40 TDP1 no CPT 0.398µM*.
For COCCn1c(=O)cnc2cnc(Nc3ccccc3)nc21 the results were DT40 TDP1 CPT 9.2µM* and DT40 TDP1 no CPT 14.6µM*.
`CC(C)(C)NC(=O)C(C1CC1)n1c(=O)c(-c2ccco2)nc2ccccc21` (stereo unspecified) gave IL-1B inflam inh -11.8, DT40 TDP1 CPT inconclusive and DT40 TDP1 no CPT 16.4µM*.
`CC(C)c1onc(C(=O)NC(C)c2ccccc2)c1[N+](=O)[O-]` (stereo unspecified) gave IL-1B inflam inh 2.2, TGFb inhibitor -0.7%, DT40 TDP1 CPT inconclusive, HepG2 tox 3.9%, DT40 TDP1 no CPT inconclusive and TDP1 inh 8.1%.
Screening Nc1nc(CN2CCN(c3ccccc3F)CC2)nc(Nc2ccccc2)n1 returned IL-1B inflam inh -7.0, TGFb inhibitor -9.2%, DT40 TDP1 CPT 23.1µM*, HepG2 tox -6.4%, DT40 TDP1 no CPT inconclusive and TDP1 inh 6.7%.
For CC(=O)Nc1ccc(S(=O)(=O)Oc2cccc(N3C(=O)C4CCCCC4C3=O)c2)cc1 (stereo unspecified) the results were IL-1B inflam inh 12.6, TGFb inhibitor inconclusive, DT40 TDP1 CPT inconclusive, HepG2 tox -11.5%, DT40 TDP1 no CPT inconclusive and TDP1 inh 3.9%.
`O=C(CC(CC(=O)c1ccccc1)c1ccccn1)c1ccccc1` gave IL-1B inflam inh 3.3, TGFb inhibitor 25.8%, DT40 TDP1 CPT inconclusive, HepG2 tox -0.8% and DT40 TDP1 no CPT 14.6µM*.
For CCOC(=O)Cc1nnc2c(Nc3ccccc3F)nc3nonc3n12 the results were IL-1B inflam inh 7.7, TGFb inhibitor -15.1%, DT40 TDP1 CPT 23.1µM*, HepG2 tox -50.1%, DT40 TDP1 no CPT 23.1µM* and TDP1 inh 1.0%.
Screening Cc1ccc2c(c1)C(=O)OC(C(=O)Nc1ncc(Cc3ccc(C(C)C)cc3)s1)C2 (stereo unspecified) returned TGFb inhibitor -0.5%, HepG2 tox -6.2% and TDP1 inh 7.4%.
For COC(=O)C1=C(C)NC(C)=C(C(=O)OC)C1c1cc2ccc(C)cc2[nH]c1=O the results were IL-1B inflam inh 18.5, TGFb inhibitor -0.8%, DT40 TDP1 CPT -25.0%, HepG2 tox -24.4%, DT40 TDP1 no CPT inconclusive and TDP1 inh -1.0%.
Screening CCC(=O)N1c2ccc(S(=O)(=O)NCc3cccc(OC)c3)cc2CC1C (stereo unspecified) returned TGFb inhibitor 0.0%, DT40 TDP1 CPT inconclusive, HepG2 tox -12.3%, DT40 TDP1 no CPT inconclusive and TDP1 inh 2.3%.
Screening CCOC(=O)N1CCN(C(=O)c2ccc3c(c2)N(Cc2ccccc2F)C(=O)c2ccccc2S3=O)CC1 (stereo unspecified) returned TGFb inhibitor inconclusive, DT40 TDP1 CPT inconclusive, HepG2 tox 5.4%, DT40 TDP1 no CPT inconclusive and TDP1 inh 3.5%.
For CC(C)(C)OC(=O)Cc1nnc(-c2cc3ccccc3[nH]2)o1 the results were TDP1 inh 0.1%.
For N#Cc1ccc(-c2nc3c4ccccc4ccn3c2CC2CCCCC2)cc1 the results were IL-1B inflam inh 8.3, DT40 TDP1 CPT -19.3% and DT40 TDP1 no CPT -27.1%.
For CC(C)(C)C1CCc2oc3ccc(NS(=O)(=O)c4ccc(C(=O)O)cc4)cc3c2C1 (stereo unspecified) the results were TGFb inhibitor 22.4µM*, DT40 TDP1 CPT -1.7%, HepG2 tox -121.5%, DT40 TDP1 no CPT -10.0% and TDP1 inh -3.2%.
For CCCCC(=O)NC(=S)Nc1cccc(Cl)c1N1CCCCC1 the results were IL-1B inflam inh inconclusive, TGFb inhibitor inconclusive, DT40 TDP1 CPT inconclusive, HepG2 tox -19.7%, DT40 TDP1 no CPT inconclusive and TDP1 inh 0.0%.
Screening Cc1c(CCOC(=O)CC23CC4CC(CC(C4)C2)C3)sc[n+]1CC(=O)c1ccc(Br)cc1 returned IL-1B inflam inh -61.5*, TGFb inhibitor inconclusive, DT40 TDP1 CPT inconclusive, HepG2 tox -115.6%, DT40 TDP1 no CPT 25.9µM* and TDP1 inh 0.0%.
Screening O=C(NCc1ccco1)C1CCCN(c2ncnc3c2nc2n3CCCCC2)C1 (stereo unspecified) returned IL-1B inflam inh 10.5, TGFb inhibitor 0.3%, DT40 TDP1 CPT inconclusive, HepG2 tox -18.2%, DT40 TDP1 no CPT 13µM* and TDP1 inh 3.4%.
For CC(=C/C(=O)O)/C=C/c1ccc(Cl)o1 the results were IL-1B inflam inh 21.0, TGFb inhibitor 14.7%, DT40 TDP1 CPT -24.4%, HepG2 tox 3.2%, DT40 TDP1 no CPT -15.4% and TDP1 inh 25.1µM*.
For Cc1ccc(C(=O)COC(=O)c2cccc([N+](=O)[O-])c2)s1 the results were IL-1B inflam inh 36.7, TGFb inhibitor 35.4%, DT40 TDP1 CPT 4.9%, HepG2 tox 18.1%, DT40 TDP1 no CPT 9.6% and TDP1 inh 3.0%.
`CCCCC[C@@H](C)N1C[C@H](COCc2ccccc2)Oc2cc(N3CCC[C@H]3COC)ccc2S1(=O)=O` gave IL-1B inflam inh 2.5, DT40 TDP1 CPT 5.8µM* and DT40 TDP1 no CPT 6.51µM*.
`COc1ccc(OC)c(CNC(=O)Nc2cn(CC(C)C)c(=O)c3ccccc23)c1` gave TGFb inhibitor -16.5%, DT40 TDP1 CPT inconclusive, HepG2 tox -3.0%, DT40 TDP1 no CPT inconclusive and TDP1 inh 5.3%.
Screening CCN1C(=O)N[C@H](c2ccccc2)C(C(C)=O)=C1C returned IL-1B inflam inh 26.6, TGFb inhibitor -4.2%, DT40 TDP1 CPT -5.0%, HepG2 tox -7.6%, DT40 TDP1 no CPT -27.3% and TDP1 inh 5.0%[12.3 µM].
For COc1ccc(Br)cc1CNC(=O)CCc1nc(-c2ccccc2F)no1 the results were IL-1B inflam inh -1.0, TGFb inhibitor -2.7%, DT40 TDP1 CPT 16.4µM*, HepG2 tox -0.3%, DT40 TDP1 no CPT inconclusive and TDP1 inh 0.0%.
Screening Cc1ccc(S(=O)(=O)Nc2ccccc2C=NNC(=O)c2ccncc2)cc1 returned IL-1B inflam inh 15.1, TGFb inhibitor inconclusive, DT40 TDP1 CPT -26.0%, HepG2 tox -36.7% and DT40 TDP1 no CPT inconclusive.
`COc1ccc(CCNC(=O)NC23CC4CC(CC(C4)C2)C3)cc1` gave IL-1B inflam inh -16.2, TGFb inhibitor -25.3%, DT40 TDP1 CPT inconclusive, HepG2 tox -31.0%, DT40 TDP1 no CPT inconclusive and TDP1 inh 0.0%.

Screening results as filed in PubChem BioAssay.
